The results in this text go back to the supplement of paper PMC6555819.

What all share (experiment): PBM binding z-score (relative to random genomic background probes); higher = stronger binding; sequences stand for … in GC…GCGATTGACAGCGTAGAATGAAGG
Assay [1] concerns FXR:RXRa (NR concentration 270 nM, RXRa partner concentration 90 nM). The procedure, abridged:
(§1)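 Random background probes are the reference for binding z-scores. These scores derive from regression-normalized fluorescence on custom Agilent 4×180K protein-binding microarrays incubated 1 h with ligand-free nuclear receptor dimers. Binding was detected with antibodies against each partner (one per run).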

The subject of assay [2] is LXRa:RXRa (NR concentration 270 nM, RXRa partner concentration 90 nM). The procedure, abridged: as §1
Assay [3] has as its system LXRa homodimer (NR concentration 270 nM). The procedure, abridged:
as §1

The subject of assay [4] is LXRb:RXRa (NR concentration 270 nM, RXRa partner concentration 90 nM). The procedure, abridged: as §1
Assay [5] has as its system LXRb homodimer (NR concentration 270 nM). The procedure, abridged:
as §1

Assay [6] deals with PPARa:RXRa (NR concentration 270 nM, RXRa partner concentration 90 nM). An outline of the steps:
as §1

The test system of assay [7] is PPARg:RXRa (NR concentration 180 nM, RXRa partner concentration 90 nM). An outline of the steps:
as §1

Assay [8] concerns PPARg:RXRa 270nM:90nM, anti-RXR (NR concentration 270 nM, RXRa partner concentration 90 nM). The procedure, abridged: as §1
Assay [9] deals with PPARg:RXRa 30nM:10nM, anti-RXR (NR concentration 30 nM, RXRa partner concentration 10 nM). The procedure, abridged: as §1
Assay [10] deals with PPARg:RXRa 90nM:30nM, anti-RXR (NR concentration 90 nM, RXRa partner concentration 30 nM). The procedure, abridged:
as §1

Assay [11] has as its system PPARg:RXRa DBDmut IVT, anti-RXR (DBD mutation: RXRa K156A/R161A, NR concentration 270 nM, RXRa partner concentration 90 nM). The procedure, abridged:
as §1

For assay [12], the system named is PPARg:RXRa IVT, anti-PPARg (NR concentration 270 nM, RXRa partner concentration 90 nM). The procedure, abridged: as §1
The test system of assay [13] is PPARg DBDmut:RXRa IVT, anti-PPARg (DBD mutation: PPARg1 K132A/R137A, NR concentration 270 nM, RXRa partner concentration 90 nM). An outline of the steps:
as §1

For assay [14], the system named is PPARg DBDmut IVT, anti-PPARg (DBD mutation: PPARg1 K132A/R137A, NR concentration 270 nM). The procedure, abridged: as §1
In assay [15] the test system is PPARg homodimer (NR concentration 180 nM). The procedure, abridged:
as §1

Assay [16] relates to PXR:RXRa (NR concentration 270 nM, RXRa partner concentration 90 nM). The procedure, abridged:
as §1

For assay [17], the system named is PXR homodimer (NR concentration 270 nM). The procedure, abridged: as §1
Assay [18] relates to RARa:RXR (NR concentration 270 nM, RXRa partner concentration 90 nM). The procedure, abridged: as §1
For assay [19], the system named is RARa homodimer (NR concentration 270 nM). An outline of the steps:
as §1

For assay [20], the system named is RARb:RXRa (NR concentration 270 nM, RXRa partner concentration 90 nM). The procedure, abridged:
as §1

With TCGAATAGGTTAGGGGCATTCAGAATGGCGTCGA, the PBM binding z-score is 0.35 in [1]; 0.807 in [2]; -0.0676 in assay [3]; 1.26 in [4]; 0.0688 in [5]; 1.49 in assay [6]. For the same sequence, the PBM binding z-score is 0.443 in [7]; 2.13 in [8]; 2.93 in assay [9]; 2.56 in assay [10]; 1.9 in [11]; 0.68 in assay [12]. Further, the PBM binding z-score was -0.275 in assay [13]; -0.57 in assay [14]; 0.452 in [15]; 0.695 in assay [16]; 0.0158 in [17]; 0.806 in assay [18]. Moreover, the PBM binding z-score in [19] was 0.0673; in assay [20], 1.5.

With TCATATAGATAAACAGGTGAAAGTCCGTAAGTTA, the PBM binding z-score in assay [1] was 1.22; in assay [2], 1.04; in [3] it was 0.611; in [4], 1.09; in assay [5], 0.473; in assay [6], 1.69. Besides, the PBM binding z-score came out at 1.41 in assay [7]; 2.83 in assay [8]; 4.51 in assay [9]; 3.77 in [10]; 2.87 in assay [11]; 1.36 in assay [12]. Also, the PBM binding z-score in assay [13] is 0.902; in assay [14], 1.03; in [15], 1.33; in [16], 1.07; in assay [17], 0.573; in [18], 1.37. The PBM binding z-score is 1.53 in [19] and 0.536 in assay [20].

Regarding GGAACGAGGGCATTCGAGTAGATAGCATGGCGAT, the PBM binding z-score was 0.816 in assay [1]; 0.394 in assay [2]; -0.428 in assay [3]; 0.0953 in [4]; -0.937 in assay [5]; 1.33 in assay [6]. The PBM binding z-score was 1.11 in assay [7]; 0.886 in assay [8]; -0.0142 in assay [9]; 0.304 in [10]; 2.87 in [11]; 2.05 in assay [12]. Also, the PBM binding z-score in assay [13] is -0.011; in assay [14], -0.669; in assay [15], -0.256; in assay [16] it was 0.557; in assay [17], -0.0789; in [18] it was 0.335. Also, the figures for the PBM binding z-score in [19] and in assay [20] were -0.251 and 1.56, respectively.

Turning to AGTCAAAGTTCACTAGGTAAAGTAAGATTCAGCT, the PBM binding z-score in [1] worked out at 5.11; in assay [2] it was 4.89; in assay [3], 2.94; in assay [4], 2.95; in assay [5] it was 0.968; in assay [6], 4.53. In addition, the PBM binding z-score in assay [7] is 7.12; in assay [8], 6.14; in assay [9], 3.45; in assay [10] it was 5.45; in assay [11], 1.8; in assay [12], 4.56. The PBM binding z-score in [13] came out at 0.983; in assay [14], 1.74; in assay [15], 2.43; in assay [16] it was 3.9; in assay [17] it was 2.63; in assay [18], 3.07. Moreover, the PBM binding z-score came out at 1.41 in [19] and 4.74 in assay [20].

On to CCTGCTAGGTGATGGTCAGCTAATCTACAGTATG, for which the PBM binding z-score in [1] was -0.61; in assay [2], -0.646; in [3] it was -0.557; in assay [4], -0.682; in assay [5] it was -0.584; in assay [6], -0.449. Also, the PBM binding z-score in assay [7] is -0.12; in [8] it was -0.449; in assay [9], -0.178; in [10], -0.369; in assay [11], 1.57; in assay [12], 1.13. In addition, the PBM binding z-score in [13] was -1.09; in assay [14] it was -0.973; in assay [15], -0.218; in [16], -0.725; in assay [17], -0.701; in [18], -0.72. For the same sequence, the PBM binding z-score in assay [19] was -0.885; in [20] it was 0.079.

On to CGTCAAAGTTCAACTAAGGGAACGTAAAGCACGC, for which the PBM binding z-score in [1] is 6.99; in assay [2], 6.08; in assay [3], 3.68; in assay [4], 3.74; in assay [5], 1.85; in assay [6], 4.93. Moreover, the PBM binding z-score in assay [7] came out at 4.78; in assay [8], 5.73; in assay [9], 1.94; in assay [10], 4.2; in [11] it was 0.0961; in assay [12], 1.71. Moreover, the PBM binding z-score was found to be 0.646 in assay [13]; 0.162 in [14]; 2.6 in assay [15]; 4.91 in [16]; 3.23 in [17]; 3.84 in assay [18]. Besides, the PBM binding z-score in assay [19] turned out to be 1.55; in [20] it was 5.25.

CATACAGGTTCAGCTAGGCCAGAGTAGGGACGGC: the PBM binding z-score was 0.788 in assay [1]; 1.03 in assay [2]; -0.0766 in assay [3]; 0.293 in [4]; -0.03 in [5]; 1.21 in assay [6]. Moreover, the PBM binding z-score in assay [7] is 0.629; in assay [8] it was 0.338; in assay [9], -0.155; in assay [10], 0.0738; in assay [11], -0.2; in [12], 0.213. Further, the PBM binding z-score in assay [13] stood at 0.171; in assay [14], 0.0145; in assay [15] it was 0.268; in assay [16] it was 0.759; in assay [17], 0.121; in assay [18], 0.691. Moreover, the results for the PBM binding z-score in [19] and in [20] were -0.0156 and 1.44, respectively.
